Measurements as given in PubChem BioAssay (NCATS).
A number with no mark means an inactive call. Calls follow the shape of the dose curve; as a rule, active = well fitted curve in the direction sought with a large enough effect; inconclusive = small, poorly fitted or top-dose-only effect, or another doubt; inactive = no such curve, though single readings can be large or run the other way.

biological target: Hexokinase-4 (Homo sapiens) + Glucokinase regulatory protein (Homo sapiens) (UniProt P35557+Q14397); assay: qHTS assay for inhibitors of recombinant human GCK-GKRP interaction: ADP-Glo assay (AID 743206); settings: ADP-Glo luminescence, 60 min, 0% = vehicle-only wells with enzyme present; series mostly up to 76.9 µM; activity, positive = activation: at the top concentration;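 also: plate controls were DMSO plus enzyme for no effect and no enzyme for full effect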
Text: Glucokinase (GCK) is a glucose sensor in hepatocytes and pancreatic beta-cells. Hepatic GCK is regulated by glucokinase regulatory protein (GKRP), which is predominantly localized to the liver. GKRP binds to GCK inhibiting its activity in the fasting state while in the presence of glucose the GKRP is displaced. There is an additional layer of regulation by fructose 1-phosphate and fructose 6-phosphate, which inhibit and enhance the GCK-GKRP interaction, respectively. GCK plays a role in glucose homeostasis and there is an interest in the development of strategies to activate GCK to lower blood glucose levels in type 2 diabetes. To date the majority of effort has focused on direct activation of GCK and the assays developed herein look to activate GCK by inhibiting its binding to GKRP. A compound that inhibits the interaction of GCK with GKRP could be important for the treatment of diabetes and can also be used as a tool compound to further elucidate GCK-GKRP biology. To that end, we have developed a sensitive HTS biochemical assay where in GCK activity is coupled to luciferase to interrogate the GCK-GKRP interaction. This assay was screened against a small compound library to look for modulators of activity.
2 uL of 15 nM GST-GCK and 15 nM FLAG-GKRP proteins with 2 uM S6P (columns 1-2, 4-48; Millipore, Billerica, MA) are dispensed into Greiner, white solid-bottom 1536-well assay plates; columns 3 receive buffer without GCK as a control for maximum inhibition. Compounds (23 nL) are then transferred via Kalypsys pin tool equipped with 1536-pin array (10 nL slotted pins, V&P Scientific, San Diego, CA). The library compounds are in columns 5-48 and columns 1-4 serve as controls with DMSO in columns 1 and 3 and 26 mM 1:1.5 fold serial of gluckokinase activator (GKA-EMD) in column 2 and 26 mM of the glucokinase activator (GKA-EMD) in column 4. Following addition of compound, 1 uL of ATP […] is added, and the plate is incubated for 60 minutes at room temperature. The amount of ADP is then quantified by the ADP-Glo Kit (Promega, Madison, WI). First, 2 uL of the first kit reagent is added, and the reaction is incubated for 45 minutes; then, 4 uL of the second kit reagent are added and the reaction is incubated for 30 minutes at which time the luminescence is read on a Viewlux plate reader (Perkin-Elmer, Waltham, MA). The final concentration of reagents in the reaction are 0.4 mM ATP, 25 mM Hepes pH 7.6, 25 mM KCl, 2 mM MgCl2, 1 mM DTT, 0.025% BSA, 0.01% Tween 20, 5 mM glucose. Data are normalized to DMSO-treated control columns with (maximum signal) and without (minimum signal) enzyme.

Hexokinase-4 (Homo sapiens) + Glucokinase regulatory protein (Homo sapiens), sequence (P35557 whole entry, looked up): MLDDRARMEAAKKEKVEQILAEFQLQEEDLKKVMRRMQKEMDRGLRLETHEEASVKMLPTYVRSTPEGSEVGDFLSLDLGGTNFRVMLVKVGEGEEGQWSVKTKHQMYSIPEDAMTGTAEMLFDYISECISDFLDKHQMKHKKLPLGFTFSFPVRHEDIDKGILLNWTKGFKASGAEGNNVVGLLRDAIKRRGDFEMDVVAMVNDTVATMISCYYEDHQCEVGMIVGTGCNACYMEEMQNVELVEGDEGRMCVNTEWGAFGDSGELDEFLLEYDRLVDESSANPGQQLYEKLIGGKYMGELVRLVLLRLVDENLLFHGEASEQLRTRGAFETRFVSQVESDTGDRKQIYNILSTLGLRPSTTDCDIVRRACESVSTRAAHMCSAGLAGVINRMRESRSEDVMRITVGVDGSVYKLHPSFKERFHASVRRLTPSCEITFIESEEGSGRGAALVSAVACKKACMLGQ
Hexokinase-4 (Homo sapiens) + Glucokinase regulatory protein (Homo sapiens), sequence (Q14397 whole entry, looked up): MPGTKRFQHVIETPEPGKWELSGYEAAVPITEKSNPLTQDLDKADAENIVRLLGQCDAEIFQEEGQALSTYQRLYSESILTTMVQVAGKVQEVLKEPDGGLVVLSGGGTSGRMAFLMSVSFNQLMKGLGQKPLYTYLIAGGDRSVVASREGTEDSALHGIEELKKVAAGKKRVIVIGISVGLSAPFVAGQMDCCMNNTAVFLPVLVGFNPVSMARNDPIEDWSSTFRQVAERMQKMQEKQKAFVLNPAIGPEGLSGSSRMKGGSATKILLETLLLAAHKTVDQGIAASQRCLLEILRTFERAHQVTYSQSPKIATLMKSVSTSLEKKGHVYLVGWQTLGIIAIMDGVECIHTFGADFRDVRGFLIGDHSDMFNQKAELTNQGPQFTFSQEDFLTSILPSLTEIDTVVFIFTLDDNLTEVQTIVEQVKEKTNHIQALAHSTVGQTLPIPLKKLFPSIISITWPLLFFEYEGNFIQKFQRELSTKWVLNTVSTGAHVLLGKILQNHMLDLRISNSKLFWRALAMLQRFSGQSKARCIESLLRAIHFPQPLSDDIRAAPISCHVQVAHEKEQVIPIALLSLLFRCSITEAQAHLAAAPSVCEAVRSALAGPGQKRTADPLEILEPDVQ

Row | SMILES | activity, positive = activation [%]
1 | Brc1ccc([C@H]2CN3CCSC3=N2)cc1 | 4.94
2 | COc1cccc2c1[C@@H]1CN(CCCCn3c(=O)[nH]c4c(sc5ncc(-c6ccccc6)nc54)c3=O)C[C@@H]1CO2 | 10.3
3 | COc1ccccc1N1CCN(CCN2C(=O)CC3(CCCC3)CC2=O)CC1 | 3.95
4 | CC(C)N(CCC(=O)c1ccc2ccccc2c1)Cc1ccccc1 | 5.22
5 | O=C1NC(=O)/C(=C/c2ccc3c(c2)OC(F)(F)O3)S1 | 3.86
6 | Nc1ncnc2n[nH]c(Nc3ccc(F)cc3)c12 | -0.317
7 | CCN(CC)CCNC(=O)c1ccc(NS(C)(=O)=O)cc1 | 2.34
8 | C[N+](C)(C)CCO | 3.03
9 | Cn1cnc2c(NCc3ccccc3)nc(NCCO)nc21 | 2.34
10 | O=C1NC(c2cccc([N+](=O)[O-])c2)=CCN1c1ccccc1O | 0.844
11 | Clc1ccc2c(c1)N=C(N1CCNCC1)c1ccccc1N2 | -0.408
12 | Cc1nn(-c2ccccc2)c(C)c1/C=N/N1CCN(Cc2ccccc2)CC1 | -0.408
13 | O=[N+]([O-])c1ccc(-c2nc(-c3ccc(F)cc3)c(-c3ccncc3)[nH]2)cc1 | 2.22
14 | N[C@@H](Cn1ccc(=O)c(O)c1)C(=O)O | 2.05
15 | NC(N)=NCCCCN=C(N)N | -0.534
16 | COC(=O)C1=CO[C@@H](O)[C@@H]2C(CO)=CC[C@H]12 | 3.6
17 | CN(C)c1cc2c(Nc3ccc4c(cnn4Cc4ccccc4)c3)ncnc2cn1 | 0.805
